Data from the supplement of paper PMC8047044.

Tested on: Neuro-2a
Experiment: neurite formation score, plate-normalized to DMSO control mean 5.04 (score (0-8 scale)); higher = more or longer neurites
Conditions: 0.1 µM
Description: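 Neuro-2a mouse neuroblastoma cells in PLL-coated 96-well plates were pre-treated for 1 h in DMEM(+) with each kinase inhibitor at 0.1 µM, then switched to serum-free DMEM(-) with inhibitor to induce neurite outgrowth and fixed about 2-3 h later. Three blinded observers scored neurite formation from 0 (no neurites) to 8 (long neurites on almost all cells).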

SMILES | neurite formation score
COc1cc(N2CCOCC2)ccc1Nc1ncc(F)c(Nc2ccccc2NS(C)(=O)=O)n1 | 4.75
CNC(=O)Nc1ccc(-c2nc(N3CC4CCC(C3)O4)c3cnn(C4CCC5(CC4)OCCO5)c3n2)cc1 | 4.75
O=C(COc1ccc(Cl)cc1)NC1CCC(NC(=O)COc2ccc(Cl)cc2)CC1 (stereo not drawn) [ISRIB (trans-isomer)] | 4.42
Cc1ccc(-c2nn(C(C)(C)C)c3ncnc(N)c23)cc1 | 3.54
Nc1nc(Nc2ccc(S(N)(=O)=O)cc2)nn1C(=O)c1c(F)cccc1F | 5.58
NC(=O)c1cnc(N[C@@H]2CCCC[C@@H]2N)nc1Nc1cccc(-n2nccn2)c1 | 4.92
Clc1ccc(Nc2nnc(Cc3ccncc3)c3ccccc23)cc1 [Vatalanib] | 4.92
CN1CCC(COc2cnc(-c3cccc(Cn4nc(-c5cccc(C#N)c5)ccc4=O)c3)nc2)CC1 | 4.92
Cc1cc(C(C)Nc2ccccc2)c2nc(N3CCOCC3)cc(=O)n2c1 (configuration not stated) | 3.76
CO[C@H]1C[C@@H]2CC[C@@H](C)[C@@](O)(O2)C(=O)C(=O)N2CCCC[C@H]2C(=O)O[C@H]([C@H](C)C[C@@H]2CC[C@@H](OCCO)[C@H](OC)C2)CC(=O)[C@H](C)/C=C(\C)[C@@H](O)[C@@H](OC)C(=O)[C@H](C)C[C@H](C)/C=C/C=C/C=C/1C [Everolimus (RAD001)] | 5.54
Cc1nc(Nc2ncc(C(=O)Nc3c(C)cccc3Cl)s2)cc(N2CCN(CCO)CC2)n1 | 2.38
O=C1NC(=O)C(=Cc2ccc(-c3ccc(F)cc3)o2)S1 (stereo in doubt) | 3.08
